# From PubChem BioAssay (EPA / NIEHS)
# Results filed as inconclusive are left out. A structure can be active in one record and inactive in another. Active and inactive are the calls of the source. Rule for the calls, unless noted: active = hit-call score of the fitted dose curve at least 0.9, where 1 is the maximum; inactive = score below 0.9.
# Tests used:
# IYD (gene 389434) = experiment: CCTE_GLTED_hIYD: CCTE's human Iodotyrosine Deiodinase (xIYD) Inhibition Assay, Great Lakes Toxicology and Ecology Division (GLTED) Lab (AID 2284317; active = hit-call score of the fitted dose curve at least 0.9, where 1 is the maximum;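 note: cell-free human IYD enzyme made in baculovirus insect cells; iodide freed from monoiodotyrosine measured by cerium arsenite color change at 420 nm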)
# Summary of the method: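 Human IYD expressed in a baculovirus-insect cell system was incubated 3 h with monoiodotyrosine and test chemical. Released iodide, separated on Dowex columns, was quantified by the Sandell-Kolthoff reaction at 420 nm; plates were normalized to MNT and DMSO/NaOH controls.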
# [1] = CCTE_Deisenroth_5AR_NBTE_donor: CCTE's 5alpha-reductase NanoBRET Target Engagement Assay […], Deisenroth Lab (AID 2284319); settings: actives raise or lower the signal
# Summary of the method: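 SRD5A2-NanoLuc, HEK293T, 20 h expression. Chemical 10 nM - 29.9 uM, 8 conc, duplicate; 3 h preincubation + 2 h testosterone tracer. Nano-Glo substrate plus extracellular NanoLuc inhibitor; donor lum 460 nm. DMSO baseline, bidirectional fit.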
# [2] = CCTE_Deisenroth_5AR_NBTE_acceptor: CCTE's 5alpha-reductase NanoBRET Target Engagement Assay - Autofluorescence Screen, Deisenroth Lab (AID 2284321); settings: actives raise or lower the signal;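 note: compound fluorescence in the acceptor channel under 460 nm excitation flags autofluorescence artifacts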
# Summary of the method: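 Using three independent plate-reader runs, nominal 100 uM chemicals were checked for intrinsic fluorescence (ex 460 nm). DMSO defined the baseline for bidirectional fitting.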
# SRD5A2 (gene 6716) = experiment: CCTE_Deisenroth_5AR_NBTE_ratio: CCTE's 5alpha-reductase NanoBRET Target Engagement Assay - Ratio, Deisenroth Lab (AID 2284322); settings: actives raise or lower the signal
# Summary of the method: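 Reverse-transfect HEK293T with pNLF1-C-SRD5A2, express 20 h. Pre-incubate cells with chemical 3 h (8-point series, 10 nM - 29.9 uM, duplicate). Add testosterone tracer, 2 h more. Add substrate/inhibitor, read donor and acceptor emission.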
# [3] = TAMU_PeakParms_SingleDonor1434_Asystole: Texas A&M University (TAMU) 1.5-hr Human Induced Pluripotent Stem Cell (iPSC)-derived Cardiomyocytes Calcium (Ca+2) Flux Assay for Cardiotoxicity: Asystole (quiescence of beating) (AID 2284328; active = hit-call score of the fitted dose curve at least 0.9, where 1 is the maximum)
# Summary of the method: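 Human iPSC-derived cardiomyocytes (donor 1434) were exposed to 0.2, 1, 10 and 100 uM compound in 0.5% DMSO for 90 min at 37C. Ca2+-dye fluorescence gave average peak frequency; POD is EC95, a 95% beat-rate drop versus DMSO.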
# [4] = VALA_TUBIPS_Antagonist_CellCount: Viability Assessment in the VALA Sciences human iPS-derived Endothelial Tubule Formation (TUBIPS) Antagonism Assay (AID 2284335; active = hit-call score of the fitted dose curve at least 0.9, where 1 is the maximum)
# [5] = system: Brachyury (BRA) Protein Expression, Deisenroth Lab, TBXT (gene 6862); experiment: CCTE_Deisenroth_DEVTOX-GLR_legacy_Bra: (Legacy) CCTE's DevTox GLR-Endo Assay Evaluation of Brachyury (BRA) Protein Expression, Deisenroth Lab (AID 2284329)
# Summary of the method: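 RUES2-GLR human pluripotent cells differentiated 48 h with two 24-h-interval chemical exposures (1 nM - 200 uM, 10 points); fixed, nuclear-stained, imaged. Bra+ cell percentage (intensity 5x BMAD above pluripotent control median) fitted relative to 0.2% DMSO.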
# [6] = CCTE_Deisenroth_DEVTOX-GLR_legacy_CellCount: (Legacy) Viability Assessment in CCTE's DevTox GLR-Endo Assay, Deisenroth Lab (AID 2284331); settings: actives raise or lower the signal
# Summary of the method: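 Viability is taken from imaged nuclei counts in fixed RUES2-GLR cultures after 48 h of differentiation under two 24 h-spaced chemical exposures, 10 concentrations from 1 nM to 200 uM, gain or loss versus DMSO baseline.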
# [7] = IUF_NPC1_cytotoxicity_72hr: Cytotoxicity Assessment at 72 hours in the Leibniz Research Institute for Environmental Medicine (IUF) Neural Progenitor Cell Proliferation Assay (NPC1) (AID 2284332; active = hit-call score of the fitted dose curve at least 0.9, where 1 is the maximum;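 note: rising LDH signal means more cytotoxicity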)
# Summary of the method: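 Single human fetal cortex neural progenitor spheres (GW 16-19, 0.25-0.35 mm) in EGF/FGF proliferation medium were exposed to compound for 72 h at 37C without renewal. Medium LDH release was read as resorufin fluorescence and fitted as gain-of-signal.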
smiles,measurement,setting,value
CCCCCCCCCCCC[N+](C)(C)C,outcome,IYD (gene 389434),inactive
CCN(CC)C(=O)c1cc(S(=O)(=O)Cc2ccccc2)c(N2CCC(c3ccccc3)CC2)cc1N(CC)CCN(C)C,AC50,[1],10 µM (active)
same,outcome,[1],inactive
same,outcome,[2],inactive
same,AC50,SRD5A2 (gene 6716),17.3 µM (active)
same,outcome,SRD5A2 (gene 6716),inactive
CCN(Cc1cccc(S(=O)(=O)O)c1)c1ccc(C(=C2C=CC(=[N+](CC)Cc3cccc(S(=O)(=O)O)c3)C=C2)c2ccccc2S(=O)(=O)[O-])cc1,AC50,IYD (gene 389434),100 µM (active)
same,outcome,[1],inactive
same,AC50,[2],21.7 µM (active)
same,AC50,SRD5A2 (gene 6716),2.9 µM (active)
CN(C[C@@H](CC[N+]12CCC(C3CCCCC3)(CC1)CC2)c1ccc(Cl)c(Cl)c1)C(=O)c1cc(C(F)(F)F)cc(C(F)(F)F)c1,AC50,IYD (gene 389434),45.2 µM (active)
same,AC50,[1],19.7 µM (active)
same,AC50,[2],16.1 µM (active)
same,AC50,SRD5A2 (gene 6716),76 µM (active)
c1ccc2ccccc2c1,outcome,[3],inactive
CCCCCCCCCCCO,outcome,[1],inactive
same,outcome,[2],inactive
same,outcome,SRD5A2 (gene 6716),inactive
CCCCCCCCOC(=O)c1cc(O)c(O)c(O)c1,AC50,IYD (gene 389434),77 µM (active)
same,AC50,[1],74.7 µM (active)
same,AC50,[2],61.4 µM (active)
same,AC50,SRD5A2 (gene 6716),1.59 µM (active)
same,outcome,[4],inactive
CC/C(=C(/CC)c1ccc(O)cc1)c1ccc(O)cc1,outcome,[3],inactive
same,AC50,[5],1.3 µM (active)
same,AC50,[6],1.54 µM (active)
NCc1cccc(C2CCN(C(=O)c3ccc(C#Cc4ccccc4F)o3)CC2)c1,outcome,[1],inactive
same,outcome,[2],inactive
same,outcome,SRD5A2 (gene 6716),inactive
CN1C(=O)N(c2ccccc2Br)Cc2cnc(Nc3ccc4c(c3)OCC(CO)O4)nc21 (stereo not given),outcome,[1],inactive
same,outcome,[2],inactive
same,outcome,SRD5A2 (gene 6716),inactive
Cc1oc2c(NC(=O)c3c(Cl)cccc3Cl)cccc2c1C(C)(C)O,outcome,IYD (gene 389434),inactive
CCCOC(=O)c1cc(O)c(O)c(O)c1,outcome,[3],inactive
CC(C)(c1cc(Br)c(O)c(Br)c1)c1cc(Br)c(O)c(Br)c1,AC50,IYD (gene 389434),66.2 µM (active)
same,outcome,[3],inactive
same,outcome,[7],inactive
O=c1[nH]sc2ccccc12,AC50,[1],81.2 µM (active)
same,AC50,[2],82.8 µM (active)
same,AC50,SRD5A2 (gene 6716),75 µM (active)
